Drawing on PubChem BioAssay (NCI), this text covers growth inhibition for 25 compounds.

The structures appear in SMILES notation. About 79,000 compounds went through this panel and 15% of them were active in at least one assay; those are over-represented in the sample as a whole. Unmarked numbers belong to inactive results. Activity calls are given as the source filed them. Rule as the data show it: active = growth inhibition above about 70%; inactive = the rest.

Assay [1] in a line: NCI Yeast Anticancer Drug Screen. Data for the rad50 strain (AID 155).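 Also: 0% = growth of vehicle-only cultures of the same strain.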 The note with it: S. cerevisiae rad50 strain growth inhibition; at 50.0 µM; stronger effect = higher value. The gist of the method:
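Genetically altered yeast (DNA repair pathway); compound treatment; growth inhibition vs vehicle ctrl.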

Assay [2] in a line: NCI Yeast Anticancer Drug Screen. Data for the mec2-1 strain (AID 157). The conditions noted are these: S. cerevisiae mec2-1 strain, at 50.0 µM, stronger effect = higher value. The method, boiled down: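 Test agents were screened against the mec2-1 yeast strain, with defined DNA repair or cell cycle alteration. Growth was scored as inhibition against vehicle-only controls.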
Assay [3] can be described thus: NCI Yeast Anticancer Drug Screen. Data for the sgs1 mgt1 strain (AID 161).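 Also: 0% = growth of cultures given vehicle only.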 The note with it: S. cerevisiae sgs1 mgt1 strain, at 50.0 µM, stronger effect = higher value. The method, boiled down: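 Mutant yeast exposed to compound; growth scored against vehicle-only wells.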
Assay [4] in a line: NCI Yeast Anticancer Drug Screen. Data for the cln2 rad14 strain (AID 165).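 Also: 0% = growth equal to vehicle treated cultures.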 The note with it: S. cerevisiae cln2 rad14 strain, at 50.0 µM, stronger effect = higher value. The method, boiled down: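 Growth of compound-exposed yeast (cln2 rad14 genotype) measured and expressed as inhibition relative to vehicle.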
The nature of assay [5]: NCI Yeast Anticancer Drug Screen. Data for the bub3 strain (AID 167). The note with it: S. cerevisiae bub3 mutant strain, at 50.0 µM, stronger effect = higher value. The gist of the method:
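Yeast carrying a defined mutation is treated with each compound, and growth is compared with that of vehicle-exposed cells to give inhibition.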

Assay [6] is described as follows: NCI Yeast Anticancer Drug Screen. Data for the mlh1 rad18 strain (AID 175). The conditions noted are these: S. cerevisiae mlh1 rad18 strain growth inhibition; at 50.0 µM; stronger effect = higher value. The gist of the method: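 In this whole-cell yeast screen, a strain with altered DNA damage repair is challenged with compound, and its growth is measured against matched vehicle-treated controls.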

In the case of `OCCN1CCOCC1`, the growth inhibition in assay [1] was 31.9%; in assay [2] it was -2.05%; in assay [3] it was 1.4%; in assay [4], 24.9%; in assay [5], 7%.
Take `N#CCc1ccc([N+](=O)[O-])cc1`: the growth inhibition in assay [1] was -14.2%; in assay [2] it was 8.3%; in assay [3], -13.5%; in assay [4] it was -2.1%; in assay [5], 15.2%.
On the same counts, the results for `CCCC(=O)Nc1ccc2c(c1)CN1C(=O)c3ccccc3C1=N2` are -11.7%, 1.8%, 7.75%, 5.15% and -1.65%.
On to `CN(C)c1ccc(C(c2ccc(O)cc2)c2ccc(N(C)C)cc2)cc1`, for which the growth inhibition in assay [1] is -10.4%; in assay [2], -37.1%; in assay [3], -17.9%; in assay [4], -38.6%; in assay [5] it was -3%; in assay [6], -6.5%.
Turning to `O=C1Cc2cc(O)ccc2O1`, the growth inhibition is -13.4% in assay [1]; -28.2% in assay [2]; -48.6% in assay [3]; -0.85% in assay [4]; -32% in assay [5].
As to `CC(=O)OC(OC(C)=O)C1CCCO1` (stereo not drawn), the growth inhibition was -5.75% in assay [1]; -21.6% in assay [2]; -2.1% in assay [3]; 17.1% in assay [4]; -2.95% in assay [5].
`COC(=O)Nc1cccc(Cl)c1OC`: the growth inhibition in assay [1] was 8.6%; in assay [2], -21.4%; in assay [3], 0.45%; in assay [4], 2.05%; in assay [5] it was 3.55%; in assay [6] it was -6.55%.
In the case of `Clc1ccc(-c2n[nH]c3c2Cc2ccccc2-3)cc1Cl`, the growth inhibition was -5.1% in assay [1]; -10.8% in assay [2]; 16.4% in assay [3]; 16.4% in assay [4]; 11.8% in assay [5].
As for `O=S(=O)(O)c1ccc(Cl)c(Cl)c1`, the growth inhibition in assay [1] is -0.35%; in assay [2], -15%; in assay [3] it was -3.4%; in assay [4], 15.4%; in assay [5] it was -19.5%.
Consider `CCOC(=O)C(=O)C=P(c1ccccc1)(c1ccccc1)c1ccccc1`, for which the growth inhibition in assay [1] was -29.5%; in assay [2], -22.4%; in assay [3], -21.9%; in assay [4], -8.9%; in assay [5], -40.9%.
As to `FC(F)(F)c1ccc2c(c1)N(CCCN1CCN(C3CC3)CC1)c1ccccc1S2`, the growth inhibition in assay [1] was 99.3% (active); in assay [2], 99.3% (active); in assay [3], 99.7% (active); in assay [4], 99% (active).
With `O=c1[nH]c(O)c(/C=C2/C=Nc3ccccc32)[nH]1`, the growth inhibition in assay [1] was 0.45%; in assay [2], -5.85%; in assay [3], -8.35%; in assay [4], -15.2%; in assay [5], 4.1%.
Take `CC(=O)OCC1OC(OC2=C(CC=C(C)C)C(=O)c3ccccc3C2=O)C(OC(C)=O)C(OC(C)=O)C1OC(C)=O` (stereo not drawn): the growth inhibition in assay [1] is -7.2%; in assay [2], 3.85%; in assay [3], -17.4%; in assay [4], -15%; in assay [5], -12.7%.
Take `COC(=O)c1cccnc1`: the growth inhibition is 6.65% in assay [1]; -3.85% in assay [2]; -0.35% in assay [3]; 7.2% in assay [4]; -23.8% in assay [5].
On to `CCOc1ccc2[nH]c(=S)sc2c1`, for which the growth inhibition is 35.5% in assay [1]; 12.9% in assay [2]; 29.9% in assay [3]; 15.5% in assay [4]; -1.5% in assay [5].
For the compound `OC(c1ccccn1)C(O)c1ccccn1` (stereo not drawn), the growth inhibition in assay [1] was -2.55%; in assay [2], -4.45%; in assay [3], -0.6%; in assay [4], -9%; in assay [5] it was -5.6%.
In the case of `CC1=CC(C)(C)NC(=S)N1c1ccc(S(=O)(=O)O)c2cccc(S(=O)(=O)O)c12`, the growth inhibition in assay [1] was -4.8%; in assay [2], -5.25%; in assay [3], -13.1%; in assay [4], -30.9%; in assay [5] it was 4.3%.
In the case of `CCOC(=O)c1[nH]c(C)c(C(C)=O)c1C`, the growth inhibition in assay [1] is -0.45%; in assay [2] it was -22.5%; in assay [3], 9%; in assay [4], -10.5%; in assay [5], -27%.
Take `COc1ccc(/C(C#N)=C2C=C/C(=N/O)c3ccccc3\2)cc1`: the growth inhibition was -5.15% in assay [1]; 14.6% in assay [2]; 8.75% in assay [3]; -22.2% in assay [4]; 9.25% in assay [5].
On to `Nc1ccccc1C(=O)Nc1ccc(Cl)cc1Cl`, for which the growth inhibition in assay [1] is -9.1%; in assay [2] it was -22.4%; in assay [3], 7.4%; in assay [4], 4.85%; in assay [5] it was 21.9%.
As for `C/C(O)=C(\C=N\C(N)=S)C(=O)Nc1ccccc1`, the growth inhibition was -4.6% in assay [1]; -8.1% in assay [2]; -23.9% in assay [3]; -0.55% in assay [4]; -2.45% in assay [5].
Take `OC1OC(COC(c2ccccc2)(c2ccccc2)c2ccccc2)C(O)C(O)C1O` (stereo not drawn): the growth inhibition was -11.9% in assay [1]; -0.95% in assay [2]; -16.6% in assay [3]; 14.4% in assay [4]; -3.7% in assay [5].
For `O=S(=O)(O)c1cc(O)c2c(N=Cc3ccccc3O)c(S(=O)(=O)O)ccc2c1`, the growth inhibition was 5.15% in assay [1]; -9.6% in assay [2]; 6.55% in assay [3]; -2.45% in assay [4]; 17% in assay [5].
`COc1ccc(Oc2c(I)cc(CC(NC(C)=O)C(=O)O)cc2I)cc1` (stereo not drawn): the growth inhibition in assay [1] is 43.1%; in assay [2] it was 40.5%; in assay [3] it was 38.7%; in assay [4], 51.5%; in assay [5] it was 37.4%; in assay [6], 49.7%.
`CCCCC1(CC)COC(CCC)OC1` (stereo not drawn): the growth inhibition in assay [1] is 26.4%; in assay [2] it was 2.15%; in assay [3] it was 12.7%; in assay [4], -22.6%; in assay [5], -12.2%; in assay [6] it was 11.5%.
